# Compound activity from PubChem.
# Pf Dd2 inh: qHTS Primary assay for Inhibitors of Plasmodium falciparum Dd2 growth in vitro; P. falciparum Dd2 growth, SYBR Green, 72 h; AID 1347417, 2020; Potency, µM (doses to about 28.9 µM), for the others: top-dose activity, negative = inhibition, usual class: inhibitors; 120,000 compounds, 4.3% hits; active means well fitted inhibition curve with a large enough effect;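 further: plate controls were DMSO vehicle for no effect and reference drug for full effect; nearly all actives have a fitted effect of over 65% in size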
#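 Readout: SYBR Green fluorescence, 485 nm excitation, 535 nm emission, after ~16 h lysis at 37C. Before that, Dd2-infected red cells (2.5% hematocrit) grew 72 h with compound, 29 uM top final concentration.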
# * hit, by the source's call; i = inactive; [ ] = another dose, or the depositor's remark. This is one part of a sample in which hits are shown more often than they occur. Potency means the concentration at half of the fitted maximal effect.
SMILES,Pf Dd2 inh
Cc1noc(C)c1S(=O)(=O)N1CCOCCNC(=O)[C@@H]2CCC[C@@H]21,-13.2%
CCSc1nc2ccccc2c(OCc2cc(C(=O)OC)ccc2OC)c1C(=O)OC,-9.2%
O=C(Nc1nn(CC(F)(F)F)c2cccc(Oc3cccnc3)c12)c1cocn1,-11.4%
COc1ccc(CNC(=O)c2cc(Nc3ccc(OC)cc3OC)nc3ccccc23)cc1,7.8%
Cc1cccc(N(C)C(=O)Cn2c(N3CCc4ccccc4C3)nc(C)cc2=O)c1,-28.8%
COc1ccc(C(=O)NCC2(COc3cnccn3)C[C@@H](O)[C@@H](O)C2)cc1 (some centres not stated),-4.2%[44.1 µM]
CCn1ncc(N2CCCC(CC(=O)NC3CCN(Cc4ccccc4)CC3)C2)cc1=O (configuration not stated),-12.6%
COc1ccc(NC(=O)c2c(OC)cc(=O)n3c2CCCC3)cc1OC,i
O=C(Nc1cccn2nc(C3CCC3)nc12)c1cccc(C(F)(F)F)c1,4.47µM*
CCCN(CCC)C(=O)C1COC2(CCC(C)CC2)N1C(=O)c1ccccc1F (configuration not stated),i
COc1ccc(C(=O)N[C@@H]2CCC[C@@H]2C(=O)NC2CCCC2)cc1,10.6%
COc1cc(F)ccc1-c1cc2c(nc1-c1ccccc1)nc(C(=O)NCCN(C)C)n2C,2.51µM*
COc1cccc(CN2CCOC[C@H](Oc3cccnc3)C2)c1,i
O=C(c1ccc(Cl)cc1)N1CCC2(C1)C(=O)Nc1ccccc12 (configuration not stated),-0.2%
CC(=O)Nc1ccc(CN2CC3(C2)C(=O)N(Cc2ccc(C)o2)C(=O)[C@@H]2C[C@@H](O)CN23)cc1,-20.4%
CN(C)C(=O)N1CCn2c(nnc2-c2cncc(Br)c2)C1,-1.8%
Cc1ccccc1OCc1ccc(-c2nc(C#N)c(NCc3cccnc3)o2)o1,-23.8%
O=C(c1ccc(Cl)cc1)N1CCC(n2c(=O)[nH]c3ccccc32)CC1,16.7%
CCC(C)NC(=O)C1COC2(CCN(C(=O)c3cccc(C)c3)CC2)N1C(=O)c1ccc(OC)cc1 (configuration not stated),i
O=C(NCC(c1ccc(Cl)cc1)N1CCCCC1)c1ccc(F)cc1 (configuration not stated),-12.6%
COc1cccc(CN2C[C@@H]3C(=O)N(CCN4CCc5ccccc5C4)C(=O)[C@@H]3C2)c1OC,7.08µM*
CCN(CC)CCNC(=O)Cn1ncc2c3ccccc3n(Cc3ccc(Cl)cc3)c2c1=O,5.01µM*
Cc1ccc(C2Cn3nnc(C(=O)N4CCC(C(=O)NCc5ccccc5Cl)CC4)c3CO2)cc1 (configuration not stated),i
COc1ccc(-c2cc(C[C@H]3CNCC[C@H]3CC(=O)N3CCN(C)CC3)no2)cc1,-18.7%[44.1 µM]
CCN1C(=O)C2CC3(CCN(Cc4cn(C)c5ccc(OC)cc45)CC3)CN2C1=O (configuration not stated),i
SMILES,Pf Dd2 inh
CN(C)CCNC(=O)C1CCN(Cc2cc3ccccc3n2Cc2ccccc2)CC1,6.31µM*
CCc1ccc(-n2c(N3CCN(c4ccc(F)cc4)CC3)nc3ccccc3c2=O)cc1,5.62µM*
NCc1cn[nH]c1-c1ccccc1,7.2%
c1ccc(Cn2nc(C3CCOC3)nc2-c2ccoc2)cc1 (configuration not stated),-2.1%
CCOC(=O)Cn1c(C2CC(=O)N(c3ccc(C)cc3)C2)nc2ccccc21 (configuration not stated),37.0%
CC(C)NC(=O)N1CCC(OCCOc2cccnc2)CC1,62.9%
CCCNC(=O)NCCn1c(C)cnc1-c1ccncc1,5.0%
COc1ccc(-c2cc(C[C@H]3CNCC[C@H]3CC(=O)NCc3ccc(OC)c(OC)c3)no2)cc1,i
O=C(C1CCCC1)N1CC2(CCN(C3COC3)CC2)Cc2ccccc21,16.7%
COCCN1C(=O)CC[C@]2(C(=O)N(C)CCc3ccccn3)CCCC[C@@H]12,9.4%
COCCN1C(=O)[C@@H]2C[C@@H](CN2Cc2ccccn2)Oc2ccccc21,10µM*
CNC(=O)c1cccc(-c2cnc(Nc3cccc(C(F)(F)F)c3)c3c2CCO3)c1,i
N#Cc1cccc(C(=O)N2CCCOCCNC(=O)CC2)c1,i
COc1ccc(C(=O)Nc2cc(C(F)(F)F)ccc2N2CCN(c3ccccc3)CC2)cc1OC,-7.3%
COc1ccc(-c2cc3c(ccn3C)c(C(=O)NCCc3cnc[nH]3)n2)cn1,i
COc1ccc(-c2nc(C(=O)NC3CC3)n3ccccc23)cc1,11.2µM*
O=C(/C=C/c1cn(CC(O)CN2CCCCCC2)c2ccccc12)c1ccc(Br)cc1 (configuration not stated),10µM*
CCCN(c1ccccc1CC)S(=O)(=O)c1ccc2c(c1)CC(C)N2C(=O)C1CC1 (configuration not stated),8.91µM*
COCC(=O)NC[C@H]1CCN(Cc2cccc(C#N)c2)C[C@H]1N(C)C,-14.2%
COCCN1C(=O)[C@@H]2C[C@@H](CN2C2CCCC2)Oc2ccccc21,-29.9%[44.1 µM]
O=C(c1ccc2nc[nH]c2c1)N1CCC(c2nc(-c3ccccc3)no2)C1 (configuration not stated),16.9%[5.79 µM]
Cc1oc(C(O)c2cccc(O)c2)nc1C(=O)NCc1ccccc1 (configuration not stated),i
Cc1cnc(CN(C)C(=O)CC(c2ccccc2)c2ccc(Cl)cc2)[nH]1 (configuration not stated),8.91µM*
CN(Cc1ccco1)C(=O)c1ccc(-c2ccc(N3CCCCCC3)nc2)cc1,-19.1%
O=C(N[C@@H]1CCOC[C@H]1OCC1CCC1)c1ccc(-n2cnnc2)cc1,-5.3%
SMILES,Pf Dd2 inh
COc1ccc(C(=O)N2CCC(N3C(=O)C(O)C34CCCCC4)CC2)cc1F (configuration not stated),-5.4%
CS(=O)(=O)N1CCCN(Cc2ccc(C#N)cc2)CCNC(=O)CC1c1ccccc1 (configuration not stated),-18.0%
Cc1ccc(OCC(=O)N2CCC3(CC2)CC(N(C(=O)NC(C)C)C2CC2)CCO3)cc1 (configuration not stated),i
CC(C)c1nc2c(c(-c3ccc(O)cc3)n1)CCN(C(=O)c1ccccc1Cl)CC2,i
NC(=O)N1CCCC(C(=O)NCCc2nc(-c3ccccn3)no2)C1 (configuration not stated),-2.5%
Cc1noc([C@@H]2CN(Cc3ccco3)C[C@H]2CO)n1,8.2%
